This note sets out measurements from ChEMBL document CHEMBL3988442, “University of Dundee, Small-Polar-MMV Screening Library” (2021).

Molecules are shown by their SMILES.

The first experiment concerns the target T1, Aspartate--tRNA(Asp/Asn) ligase (Mycobacterium tuberculosis (strain ATCC 25618 / H37Rv)) (UniProt P9WFW3). Also: in the data most compounds retested in dose-response had high values.
T1 sequence (whole entry): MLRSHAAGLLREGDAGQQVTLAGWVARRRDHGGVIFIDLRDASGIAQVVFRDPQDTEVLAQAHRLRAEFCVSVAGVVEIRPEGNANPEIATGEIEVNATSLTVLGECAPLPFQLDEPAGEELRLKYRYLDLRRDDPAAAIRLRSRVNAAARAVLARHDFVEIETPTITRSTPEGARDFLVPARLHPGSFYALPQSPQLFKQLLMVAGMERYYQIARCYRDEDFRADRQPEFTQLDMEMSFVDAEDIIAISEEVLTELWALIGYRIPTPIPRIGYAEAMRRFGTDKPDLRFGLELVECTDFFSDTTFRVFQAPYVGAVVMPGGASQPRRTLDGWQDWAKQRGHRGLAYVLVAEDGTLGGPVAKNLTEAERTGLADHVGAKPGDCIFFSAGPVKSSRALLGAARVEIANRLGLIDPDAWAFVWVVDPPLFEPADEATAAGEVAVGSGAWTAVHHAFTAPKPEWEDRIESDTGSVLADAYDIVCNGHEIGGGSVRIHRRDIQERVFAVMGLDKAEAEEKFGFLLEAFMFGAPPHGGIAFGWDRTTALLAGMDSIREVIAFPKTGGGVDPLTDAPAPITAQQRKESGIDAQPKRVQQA
Kind of experiment: Assay for Asp RNA synthetase-1 from Mycobacterium tuberculosis. Type of experiment: functional. The arrangement: scale not given: direction of the effect not stated beside the values. To be noted: 30 µM.
Take `O=C1CO[C@@H]2CN(S(=O)(=O)c3ccccc3)C[C@H]2N1CC1CC1`: the Percent Effect stood at 5.5%.

For the compound `N#Cc1ccccc1OCCN1CCn2c(nnc2C2CC2)C1`, the Percent Effect is -1.13%.

On to `CC(NC1(CNC(=O)CC(C)(C)C)CCOCC1)c1ccccc1` (stereo not given), for which the Percent Effect was 9.41%.

With `CC(CN1CCOCC1)NCC1CCN(c2cnn(C)c(=O)c2)CC1` (stereo not given), the Percent Effect was 2.84%.

Take `COc1ccc(OCC(=O)NS(=O)(=O)c2cc(F)ccc2F)cc1`: the Percent Effect was -1.01%.

As for `O=C(c1ccc[nH]1)N1CCn2cc(Cn3cncn3)nc2C1`, the Percent Effect amounted to 1.43%.

As to `CC(=O)NC(C)(C)C(=O)Nc1ncc(Cc2ccc(C)c(F)c2)s1`, the Percent Effect is -1.27%.

As for `c1cncc(COCc2nnc3n2CCN(Cc2ccsc2)C3)c1`, the Percent Effect was -0.684%.

As for `COc1cccc2c1ccn2CCC(=O)NCCCC(=O)O`, the Percent Effect was -1.42%.

In the case of `CCN(C(=O)COC)C(c1cccnc1)c1cc(C)cc(C)c1` (stereo not given), the Percent Effect turned out to be 1.28%.

Consider `O=C(NCc1ccco1)[C@H]1C[C@@H]2CCN(c3ccncn3)C[C@@H]2O1`, for which the Percent Effect was -4.16%.

As for `CN(C)C1CCN(C(=O)NCc2ccccc2Cn2cncn2)CC1`, the Percent Effect was -2.31%.

For the compound `Cc1cccc(N2CCC(NC(=O)CCCc3cccs3)CC2)n1`, the Percent Effect amounted to 8.77%.

Regarding `COCC(=O)N1CCC2(CC1)CCN(Cc1ccccn1)C2=O`, the Percent Effect came to 3.22%.

In the case of `Cc1cccc(CNC2CCCc3c2cnn3C)c1` (stereo not given), the Percent Effect worked out at 0.855%.

For `COCCNC(=O)[C@H]1CN(Cc2scnc2C)C[C@H]2OCC[C@@H]12`, the Percent Effect was -3.26%.

For the compound `COc1cccc(-c2noc(C3CCN(Cc4cn(C)nc4C)C3)n2)c1` (stereo not given), the Percent Effect is -1.93%.

For the compound `CN(C)c1ncccc1CNC(=O)N1CCCC1CN1CCCCC1` (stereo not given), the Percent Effect is -2.19%.

As to `CC(C)Sc1nnc(CCNC(=O)OC(C)(C)C)o1`, the Percent Effect is -0.987%.

Turning to `Cc1cc(CN2CCCC(C)(CO)C2)ccc1F` (stereo not given), the Percent Effect is -3.62%.

Turning to `COCCOCC(=O)Nc1ccc(Br)cc1F`, the Percent Effect was -5.06%.

Consider `Cc1nn(C)c(N2CCOCC2)c1CNC1CCc2ccccc2C1` (stereo not given), for which the Percent Effect is -2.23%.

For `O=C(O)[C@@H]1CN(C(=O)c2cc(C3CC3)n[nH]2)C[C@H]1c1cccc(F)c1`, the Percent Effect is -3.42%.

As to `C[C@@H]1C[C@@H]2CCN(C(=O)c3cnccn3)C[C@H]2O1`, the Percent Effect came to 0.69%.

For `O=C(Cc1ccccc1F)N1CCN(C(=O)c2ccoc2)CC1`, the Percent Effect came out at 5.87%.

In the case of `COc1cccc(OCCNCc2c(C)nn(C)c2N(C)C)c1`, the Percent Effect was -1.97%.

In the case of `CC(=O)Nc1nc(CN2CCn3c(nnc3C3CC3)C2)cs1`, the Percent Effect was -7.9%.

Take `CCc1nc(CNCC2CCCN2c2cc(NC)ncn2)cs1` (stereo not given): the Percent Effect was -0.456%.

Consider `CNC(=O)CN(C)c1nc(-c2ccncc2)nc2c1CCN(C(C)=O)C2`, for which the Percent Effect is -1.03%.

Consider `COCC(=O)N1CCC(c2nccnc2Oc2cccnc2C)CC1`, for which the Percent Effect worked out at 3.02%.

Regarding `O=C(Cn1nc2c(cc1=O)CCCC2)N[C@@H](C(=O)O)c1ccccc1`, the Percent Effect is -1.42%.

With `Cc1ccc(S(=O)(=O)N2C[C@H]3C[C@H](NC(=O)c4ccn(C)n4)[C@H]3C2)cc1`, the Percent Effect was 1.35%.

Regarding `Cc1nc[nH]c1CN(C)CC1CCCN(CCc2ccc(Cl)cc2)C1` (stereo not given), the Percent Effect was 4.6%.

In the case of `Cc1nc(CN2CCCC(N(C)CCc3cccs3)C2)no1` (stereo not given), the Percent Effect was -3.43%.

In the case of `CC1c2ncc(COc3cccnc3)n2CCN1C(=O)Cc1ccco1` (stereo not given), the Percent Effect was -1.45%.

On to `CCC(NC(=O)CC(F)(F)F)c1ccccc1OCC(=O)N1CCCC1` (stereo not given), for which the Percent Effect amounted to 0.767%.

Turning to `Cc1ccc(CN2CCC[C@]3(C(=O)O)CN(c4ncccn4)C[C@@H]3C2)o1`, the Percent Effect is 7.77%.

As for `CNC(=O)c1ccc(C(=O)N2CCCC(n3cc(C)cn3)C2)cn1` (stereo not given), the Percent Effect was -5.95%.

Turning to `O=C(NCCn1ccc(-c2ccccn2)n1)C1CC1`, the Percent Effect was 2.14%.

For the compound `O=C(NCCO)c1ccn(-c2ccc3ccccn23)n1`, the Percent Effect was found to be 2.94%.

A further experiment deals with Shiga toxin 2 (Escherichia coli O157:H7) (UniProt P09385+P09386). Kind of experiment: E. coli 0.157:H7 Shiga Toxin SOP - stx2 screening assay. Type of experiment: functional. Also on record: scale not given: direction of the effect not stated beside the values. To be noted: 30 µM.
As for `O=C1CO[C@@H]2CN(S(=O)(=O)c3ccccc3)C[C@H]2N1CC1CC1`, the Percent Effect was -3.47%.

For the compound `N#Cc1ccccc1OCCN1CCn2c(nnc2C2CC2)C1`, the Percent Effect is -21.3%.

In the case of `CC(NC1(CNC(=O)CC(C)(C)C)CCOCC1)c1ccccc1` (stereo not given), the Percent Effect amounted to 20.8%.

With `CC(CN1CCOCC1)NCC1CCN(c2cnn(C)c(=O)c2)CC1` (stereo not given), the Percent Effect was -6.71%.

On to `COc1ccc(OCC(=O)NS(=O)(=O)c2cc(F)ccc2F)cc1`, for which the Percent Effect was -20.6%.

As for `O=C(c1ccc[nH]1)N1CCn2cc(Cn3cncn3)nc2C1`, the Percent Effect was -6.64%.

As for `CC(=O)NC(C)(C)C(=O)Nc1ncc(Cc2ccc(C)c(F)c2)s1`, the Percent Effect was -15.4%.

Regarding `c1cncc(COCc2nnc3n2CCN(Cc2ccsc2)C3)c1`, the Percent Effect was -54.6%.

Take `COc1cccc2c1ccn2CCC(=O)NCCCC(=O)O`: the Percent Effect is -21%.

Turning to `CCN(C(=O)COC)C(c1cccnc1)c1cc(C)cc(C)c1` (stereo not given), the Percent Effect is -51.4%.

For the compound `O=C(NCc1ccco1)[C@H]1C[C@@H]2CCN(c3ccncn3)C[C@@H]2O1`, the Percent Effect was -6.97%.

On to `CN(C)C1CCN(C(=O)NCc2ccccc2Cn2cncn2)CC1`, for which the Percent Effect was found to be 0.165%.

`Cc1cccc(N2CCC(NC(=O)CCCc3cccs3)CC2)n1`: the Percent Effect was -2%.

With `COCC(=O)N1CCC2(CC1)CCN(Cc1ccccn1)C2=O`, the Percent Effect stood at 7.27%.

With `Cc1cccc(CNC2CCCc3c2cnn3C)c1` (stereo not given), the Percent Effect was -9.23%.

Consider `COCCNC(=O)[C@H]1CN(Cc2scnc2C)C[C@H]2OCC[C@@H]12`, for which the Percent Effect was found to be 0.32%.

With `COc1cccc(-c2noc(C3CCN(Cc4cn(C)nc4C)C3)n2)c1` (stereo not given), the Percent Effect was -38.8%.

On to `CN(C)c1ncccc1CNC(=O)N1CCCC1CN1CCCCC1` (stereo not given), for which the Percent Effect was -17.9%.

Turning to `CC(C)Sc1nnc(CCNC(=O)OC(C)(C)C)o1`, the Percent Effect was -76.8%.

With `Cc1cc(CN2CCCC(C)(CO)C2)ccc1F` (stereo not given), the Percent Effect turned out to be 14.3%.

Regarding `COCCOCC(=O)Nc1ccc(Br)cc1F`, the Percent Effect is -5.97%.

On to `Cc1nn(C)c(N2CCOCC2)c1CNC1CCc2ccccc2C1` (stereo not given), for which the Percent Effect was -3.73%.

On to `O=C(O)[C@@H]1CN(C(=O)c2cc(C3CC3)n[nH]2)C[C@H]1c1cccc(F)c1`, for which the Percent Effect was -8.72%.

Take `C[C@@H]1C[C@@H]2CCN(C(=O)c3cnccn3)C[C@H]2O1`: the Percent Effect is -15.2%.

Regarding `O=C(Cc1ccccc1F)N1CCN(C(=O)c2ccoc2)CC1`, the Percent Effect was -6.64%.

As for `COc1cccc(OCCNCc2c(C)nn(C)c2N(C)C)c1`, the Percent Effect was determined as 19.6%.

In the case of `CC(=O)Nc1nc(CN2CCn3c(nnc3C3CC3)C2)cs1`, the Percent Effect was -26.2%.

On to `CCc1nc(CNCC2CCCN2c2cc(NC)ncn2)cs1` (stereo not given), for which the Percent Effect is -5.66%.

As to `CNC(=O)CN(C)c1nc(-c2ccncc2)nc2c1CCN(C(C)=O)C2`, the Percent Effect was -0.42%.

Take `COCC(=O)N1CCC(c2nccnc2Oc2cccnc2C)CC1`: the Percent Effect stood at 6.27%.

On to `O=C(Cn1nc2c(cc1=O)CCCC2)N[C@@H](C(=O)O)c1ccccc1`, for which the Percent Effect was -35.6%.

In the case of `Cc1ccc(S(=O)(=O)N2C[C@H]3C[C@H](NC(=O)c4ccn(C)n4)[C@H]3C2)cc1`, the Percent Effect is -2.81%.

With `Cc1nc[nH]c1CN(C)CC1CCCN(CCc2ccc(Cl)cc2)C1` (stereo not given), the Percent Effect is -62.7%.

On to `Cc1nc(CN2CCCC(N(C)CCc3cccs3)C2)no1` (stereo not given), for which the Percent Effect was determined as 25.8%.

For `CC1c2ncc(COc3cccnc3)n2CCN1C(=O)Cc1ccco1` (stereo not given), the Percent Effect was -2.51%.

Turning to `CCC(NC(=O)CC(F)(F)F)c1ccccc1OCC(=O)N1CCCC1` (stereo not given), the Percent Effect was -16.8%.

As to `Cc1ccc(CN2CCC[C@]3(C(=O)O)CN(c4ncccn4)C[C@@H]3C2)o1`, the Percent Effect is -25.5%.

Regarding `CNC(=O)c1ccc(C(=O)N2CCCC(n3cc(C)cn3)C2)cn1` (stereo not given), the Percent Effect was -41.9%.

With `O=C(NCCn1ccc(-c2ccccn2)n1)C1CC1`, the Percent Effect was -6.67%.

Consider `O=C(NCCO)c1ccn(-c2ccc3ccccn23)n1`, for which the Percent Effect is -37%.
